Wnt act: Wnt/beta-catenin pathway activation; Wnt/beta-catenin reporter cell assay, activator, plate reader; activation, % at 9.35 µM; 300,000 tested, 1.2% active; AID 743398; in the data active means activation above about 30%, passing the limit was not always enough; inconclusive means no clear call, values can overlap the other calls;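 further: 0% = neutral control wells and 100% = positive control wells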
esBAF inh: blocks esBAF chromatin remodeling in mouse ES cells; Bmi1-luciferase knock-in reporter, 24 h; 100% = twice the neutral-well signal; reporter increase, % at 12.5 µM; 350,000 tested, 2% active; AID 602393; in the data active means activation above about 40%; inconclusive means no clear call, values can overlap the other calls;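 further: 0% = median of the plate's neutral control wells and 100% = double that signal; a rise in the Bmi1 reporter signal indicates esBAF inhibition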
PHOSPHO1 block: inhibitors of human PHOSPHO1 phosphatase. 290,000 tested, 1.1% active. recombinant PHOSPHO1, absorbance phosphatase assay. AID 1565. inhibition, % at 13.3 µM. Q8TCT1; in the data active means inhibition above about 60%
A3A deaminase: human APOBEC3A DNA deaminase inhibition. P31941. recombinant A3A, FAM/TAMRA ssDNA deamination fluorescence. inhibition, % at 20 µM. 330,000 tested, 0.41% active. AID 493011;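 active means at least 40% inhibition at 20 µM here, with at most 30% in a related deaminase screen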;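 further: plate controls were A3A with DMSO for no effect and wells lacking A3A enzyme for full effect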
Target sequence (P31941 whole entry, looked up): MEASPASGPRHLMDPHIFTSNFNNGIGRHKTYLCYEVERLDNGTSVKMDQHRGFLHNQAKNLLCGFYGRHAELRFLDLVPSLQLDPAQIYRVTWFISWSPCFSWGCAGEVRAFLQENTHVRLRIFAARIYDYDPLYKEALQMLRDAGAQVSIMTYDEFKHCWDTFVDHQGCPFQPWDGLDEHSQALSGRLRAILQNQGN
MITF TRPM1 HTS: MITF TRPM1 promoter activation in melanoma cells; SK-MEL-5 TRPM1-promoter luciferase, 24 h; % of positive control, neutral wells = 0; activation, % at 12.5 µM; 300,000 tested, 0.75% active;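 active means mean activation of at least 80% with every replicate also reaching 80%; inconclusive means mean reaches 80% but some replicate falls short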;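 further: 0% = neutral control wells and 100% = parthenolide positive control wells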
A3G deaminase: APOBEC3G (human) deaminase inhibition. Q9HC16. recombinant A3G, ssDNA deamination FAM/TAMRA fluorescence. inhibition, % at 20 µM. 330,000 tested, 0.28% active. AID 493012;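 active means inhibition of at least 40% at 20 µM, with no more than 30% in the related APOBEC3A deaminase screen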;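 further: plate controls were DMSO wells with A3G for no effect and wells lacking A3G enzyme for full effect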
Target sequence (Q9HC16 whole entry, looked up): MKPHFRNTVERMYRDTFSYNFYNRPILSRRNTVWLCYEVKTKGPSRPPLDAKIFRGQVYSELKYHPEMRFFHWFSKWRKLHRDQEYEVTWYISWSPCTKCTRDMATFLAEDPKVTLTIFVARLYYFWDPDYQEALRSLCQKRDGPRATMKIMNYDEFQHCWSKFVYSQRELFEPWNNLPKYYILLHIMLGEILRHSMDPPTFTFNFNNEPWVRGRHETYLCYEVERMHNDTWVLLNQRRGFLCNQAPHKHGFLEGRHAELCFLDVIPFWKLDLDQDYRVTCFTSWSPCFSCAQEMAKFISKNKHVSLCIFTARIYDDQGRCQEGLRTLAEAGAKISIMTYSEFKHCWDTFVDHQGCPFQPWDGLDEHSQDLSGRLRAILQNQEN
Numbers without * were called inactive; ? = inconclusive; . = no result given. Only some compounds are listed: those with a hit (about 3.6% of all), similar ones and a draw of the others.

SMILES | Wnt act | esBAF inh | PHOSPHO1 block | A3A deaminase | MITF TRPM1 HTS | A3G deaminase
CCC(=O)Nc1c(C(=O)Nc2cccc(OC)c2)oc2ccccc12 | . | 42.7* | -20.9 | 4.8 | 74.0 | -2.5
O=C(c1cc2cc3ccc(Cl)cc3nc2o1)N1CCCCCC1 | . | 31.8 | 23.9 | -3.9 | 101.9* | -7.1
C=CCNC(=O)c1ccc2c3n(nc2c1)-c1ccc(Cl)cc1CO3 | 43.8* | 53.0* | . | 2.2 | 89.6* | -1.5
O=C1COc2ccc(OCc3ccc(F)cc3)cc21 | . | 22.0 | 21.5 | -8.8 | 90.5* | -8.8
O=C(N/N=C/c1cccs1)C(=O)N1CCCC1 | 0.3 | . | 32.3 | 4.5 | -0.7 | 2.6
Cc1ccc(-n2c(Cc3ccccc3)n[nH]c2=S)cc1 | . | -5.3 | 101.4* | 1.3 | 6.7 | 33.9
C=CCNc1sc(C(=O)C2CC2)c(N)c1C#N | . | -7.8 | 43.6 | -3.4 | -9.4 | -5.2
COc1ccccc1N1CCN(C(=O)CNC(=O)c2cn(-c3ccccc3OC)c(=O)c3ccccc23)CC1 | 1.9 | 15.5 | 28.0 | 4.4 | 15.2 | -4.1
CC1CN(c2oc(-c3ccco3)nc2S(=O)(=O)c2ccccc2)CC(C)O1 (stereo unspecified) | . | -5.9 | 75.8* | -6.4 | 8.5 | -3.1
Nc1ccc(C(=O)OCc2nc3ccccc3[nH]2)cc1 | . | 54.6* | 0.9 | 1.0 | 9.7 | 0.2
C[C@H]1CN([C@@H](C)CO)C(=O)c2cc(/C=C/c3ccccc3)cnc2O[C@H]1CN(C)S(=O)(=O)c1cccs1 | . | -0.2 | . | . | . | .
COCC(=O)Nc1c(C(=O)Nc2ccc3c(c2)OCCO3)oc2ccccc12 | 18.2 | 9.1 | 11.2 | -0.2 | 91.6* | -2.9
CCCc1cc(=O)n2nc(N3CCC(C(=O)N4CCN(c5ccc(OC)cc5)CC4)CC3)sc2n1 | -8.0 | -14.7 | 63.6* | -2.5 | -15.3 | 5.7
CCn1c(C)cc(C(=O)CN2C(=O)c3ccccc3S2(=O)=O)c1C | 0.7 | -76.9 | . | -1.6 | -68.1 | -8.0
Nc1nc(SCc2ccccc2)[nH]c(=O)c1-c1ccccc1 | 16.4 | 44.6* | 5.5 | 9.1 | 67.8 | -4.5
CCCN(C)C[C@@H]1Oc2cc(-c3cncnc3)ccc2S(=O)(=O)N([C@H](C)CO)C[C@@H]1C | . | 1.4 | . | . | . | .
O=C(C[C@H]1C[C@@H]2c3cc(NC(=O)NC4CCCCC4)ccc3O[C@@H]2[C@@H](CO)O1)NCc1cccnc1 | . | 1.7 | . | . | . | .
C/C(=N\NC(=O)c1cc(C)[nH]n1)c1cccs1 | 34.5* | -16.0 | -32.1 | 1.7 | 18.9 | -3.6
Cc1ccn2cc(-c3cccc(S(=O)(=O)N4CCCCC4)c3)nc2c1 | 4.8 | 36.9 | 15.4 | -0.6 | 13.5 | -2.8
O=C(CCNC(=O)c1ccc(Br)cc1)Nc1cccc(S(=O)(=O)N2CCCC2)c1 | -3.1 | 4.8 | . | 5.4 | -4.6 | -10.9
O=C(N/N=C\c1ccccn1)c1ccccc1O | 36.1* | . | -12.6 | -4.0 | 10.1 | -8.2
c1ccc(-c2cc(-c3ccccc3)on2)cc1 | 41.5* | . | 43.0 | -3.2 | 78.9 | -1.3
COc1cccc(S(=O)(=O)Nc2ccc3c(c2)[C@@H]2C[C@@H](CC(=O)NCCc4ccccc4)O[C@H](CO)[C@@H]2O3)c1 | . | 20.6 | . | . | . | .
Cc1c(C(=O)Nc2cnccn2)oc2ccccc12 | 4.8 | 61.2* | 0.2 | 0.3 | 7.1 | -7.4
CNC[C@H]1Oc2cc(-c3ccc(C#N)cc3)ccc2S(=O)(=O)N([C@H](C)CO)C[C@@H]1C | . | -7.7 | . | . | . | .
SMILES | Wnt act | esBAF inh | PHOSPHO1 block | A3A deaminase | MITF TRPM1 HTS | A3G deaminase
C[C@@H]1CCCCO[C@@H](CN(C)C(=O)c2ccncc2)[C@@H](C)CN([C@H](C)CO)C(=O)c2cc(NC(=O)c3ccccc3)ccc2O1 | . | -3.9 | . | . | . | .
Fc1ccc(-c2nn3c(C4COc5ccccc5O4)nnc3s2)cc1 (stereo unspecified) | . | 42.2* | 78.7* | 2.6 | . | 38.1
CCCn1c(O)c(C=Nc2ccccc2)sc1=S | -0.1 | 80.6* | 40.8 | -5.0 | 79.3 | -4.1
COc1ccc(C(=O)NCc2ccc(-c3nc4ccccc4s3)cc2)cc1OC | 7.3 | 46.9* | 12.4 | 2.3 | 72.6 | 1.4
C#CCSC1=C(C#N)C(c2cccs2)C(C(=O)OCC)=C(C)N1 (stereo unspecified) | . | 10.2 | -29.9 | 8.6 | 2.9 | -7.0
O=C(C[C@H]1C=C[C@H](NS(=O)(=O)c2ccc(F)cc2)[C@@H](CO)O1)NCCc1ccncc1 | . | -3.6 | . | . | . | .
CCCC(=O)Nc1ccc(NC(=O)c2ccco2)c(OC)c1 | 15.5 | 63.3* | 13.6 | -1.4 | 88.5* | -5.2
Cc1cccnc1NCc1ccc(O)c2ncccc12 | 7.9 | 7.8 | 77.7* | 0.6 | . | -9.9
CCN(Cc1ccccc1)C(c1cc2cc(C)ccc2[nH]c1=O)c1nnnn1CCOC (stereo unspecified) | -2.0 | 9.0 | 73.5* | -0.2 | -1.4 | -2.6
O=C1c2cccc3cccc(c23)C(=O)N1c1nccs1 | . | -2.4 | -10.0 | 3.4 | 5.1 | -2.6
NC(=O)C1CCN(c2ccc3c(c2)S(=O)(=O)c2ccccc2C3=O)CC1 | 7.6 | 7.4 | . | -6.0 | 30.7 | -11.5
O=C1/C(=C/c2cccs2)CCC/C1=C\c1cccs1 | 36.4* | 60.1* | 42.6 | 3.9 | 76.7 | -3.6
Fc1ccc(-n2nnc(-c3cccnc3)n2)cc1 | 31.8* | 62.3* | 34.6 | -3.7 | 61.9 | -9.9
COCCNC(=O)C[C@H]1CC[C@H](NC(=O)NC2CCCCC2)[C@@H](CO)O1 | . | 2.6 | . | . | . | .
CCOC(=O)CNC(=O)CSc1nnc(SCC(=O)NCC(=O)OCC)s1 | -1.3 | 11.1 | 35.0 | -3.4 | -4.8 | -8.6
O=C(O)c1cccc(NC(=O)c2cccc(S(=O)(=O)N3CCCCC3)c2)c1 | . | 7.5 | 6.2 | -0.3 | 6.2 | -7.2
CCc1n[nH]c(=S)n1/N=C/c1cc(Br)c(OC)cc1OC | . | . | 60.3* | -0.3 | 10.0 | 9.0
C[C@H]1CN([C@@H](C)CO)C(=O)c2cc(NC(=O)C3CCCCC3)ccc2O[C@@H]1CN(C)C(=O)Nc1ccccc1 | . | -6.6 | . | . | . | .
CCCc1cc(C(=O)NCCc2ccccc2)no1 | 28.8 | 50.4* | 22.2 | 1.2 | . | 3.8
CC(=O)c1ccc(-n2c(-c3cc(-c4ccco4)[nH]n3)n[nH]c2=S)cc1 | -1.4 | 4.7 | 96.9* | 1.6 | 0.3 | 37.3
O=[N+]([O-])c1ccc(NCc2ccc(Cl)cc2)nc1 | 0.1 | . | 21.0 | -1.4 | . | -3.2
N#Cc1ccccc1OCCN1C(=O)c2ccccc2C1=O | . | 56.3* | 46.5 | -3.6 | 71.5 | -4.2
C/C=C/c1cnc2c(c1)C(=O)N([C@@H](C)CO)C[C@H](C)[C@H](CN(C)C(=O)c1cccc(F)c1)O2 | . | -0.5 | . | . | . | .
CC(=O)c1cccc(NC(=S)NC(=O)c2ccc(Cl)cc2)c1 | 17.5 | . | -12.3 | 4.4 | 97.2* | -6.1
C/C(=N\NC(=O)c1cc(Br)ccc1O)c1cccs1 | ? | 37.8 | 32.0 | 0.2 | 80.6* | -4.6
O=C(C[C@H]1CC[C@H](NS(=O)(=O)c2ccc(F)cc2)[C@H](CO)O1)NCCc1ccncc1 | . | -4.6 | . | . | . | .
CCc1ccc(NC(=O)COc2ccc(F)cc2C(=O)c2cnn(-c3ccccc3)c2)cc1 | 14.3 | . | -1.8 | -2.2 | -2.0 | -4.8
Cc1noc(C)c1NC(=O)Nc1ccc2c(c1)C(=O)N([C@H](C)CO)C[C@@H](C)[C@@H](CN(C)Cc1ccc(C(=O)O)cc1)OCCCC[C@@H](C)O2 | . | 1.6 | . | . | . | .
C[C@H]1CN([C@@H](C)CO)C(=O)c2cc(NC(=O)Nc3ccccc3)ccc2O[C@H]1CN(C)Cc1ccc2c(c1)OCO2 | . | -1.1 | . | . | . | .

Screening data (PubChem)
